The campaign covered roughly 5,500 compounds. About 2,000 (36%) were called active. Not shown: some 18% with an inconclusive outcome. No stated cut-off is given here; in the data, active means normalized growth mostly below about 0.91 (no sharp cut-off); inconclusive means no clear call, values can overlap the other calls; inactive means mostly above about 0.92. This is one part of the list.
Experiment: chemical genetic growth profiling, strain panel (AID 1159580);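 further: tested at 20 µM; growth read once vehicle control cultures reached saturation at 30 °C; 1 = growth at the plate median or of vehicle wells; lower values mean less growth of the strain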
Settings: growth OD

Measured: normalized growth

CC(C)N1C(=O)c2ccccc2NS1(=O)=O
inactive: S. cerevisiae deletion strains, locus YKL009W, strain mrt4, active compounds read low 1.01 | S. cerevisiae deletion strains, locus YKL068W, active compounds read low 0.994 | S. cerevisiae deletion strains, locus YKL085W, strain MDH1 (second series), active compounds read low 0.997 | S. cerevisiae deletion strains, locus YKL085W, strain MDH1, active compounds read low 0.997 | S. cerevisiae deletion strains, locus YKL160W, strain elf1, active compounds read low 0.974 | S. cerevisiae deletion strains, locus YKL190W, strain CNB1, active compounds read low 0.998 | S. cerevisiae deletion strains, locus YKR001C, strain vps1, active compounds read low 1.01 | S. cerevisiae deletion strains, locus YKR026C, strain gcn3, active compounds read low 0.972 | S. cerevisiae deletion strains, locus YKR091W, strain srl3, active compounds read low 0.958 | S. cerevisiae deletion strains, locus YLL001W, strain dnm1, active compounds read low 0.937 | S. cerevisiae deletion strains, locus YLL026W, active compounds read low 0.971 | S. cerevisiae deletion strains, locus YLL041C, strain sdh2, active compounds read low 0.958 | S. cerevisiae deletion strains, locus YLR027C, strain aat2, active compounds read low 0.964 | S. cerevisiae deletion strains, locus YLR039C, strain RIC1, active compounds read low 1.03 | S. cerevisiae deletion strains, locus YLR058C, strain SHM2, active compounds read low 1 | S. cerevisiae deletion strains, locus YLR102C, strain apc9, active compounds read low 1 | S. cerevisiae deletion strains, locus YLR113W, strain HOG1, active compounds read low 0.964 | S. cerevisiae deletion strains, locus YLR221C, strain rsa3, active compounds read low 0.994 | S. cerevisiae deletion strains, locus YLR258W, strain gsy2, active compounds read low 0.98 | S. cerevisiae deletion strains, locus YLR262C, strain YPT6 (second series), active compounds read low 0.983 | S. cerevisiae deletion strains, locus YLR262C, strain YPT6, active compounds read low 1.02 | S. cerevisiae deletion strains, locus YLR268W, strain sec22, active compounds read low 1.01 | S. cerevisiae deletion strains, locus YLR320W, strain mms22, active compounds read low 1.01 | S. cerevisiae deletion strains, locus YLR330W, strain CHS5, active compounds read low 0.994 | S. cerevisiae deletion strains, locus YLR342W, strain FKS1 (second series), active compounds read low 1 | S. cerevisiae deletion strains, locus YLR342W, strain FKS1, active compounds read low 0.98 | S. cerevisiae deletion strains, locus YLR357W, strain rsc2, active compounds read low 0.978 | S. cerevisiae deletion strains, locus YLR370C, strain arc18, active compounds read low 0.973 | S. cerevisiae deletion strains, locus YLR371W, strain rom2, active compounds read low 1 | S. cerevisiae deletion strains, locus YLR384C, strain iki3, active compounds read low 0.974 | S. cerevisiae deletion strains, locus YLR418C, strain cdc73, active compounds read low 1.02 | S. cerevisiae deletion strains, locus YML016C, strain PPZ1, active compounds read low 0.997 | S. cerevisiae deletion strains, locus YML032C, strain rad52, active compounds read low 1.01 | S. cerevisiae deletion strains, locus YML120C, strain ndi1, active compounds read low 0.956 | S. cerevisiae deletion strains, locus YML124C, strain tub3, active compounds read low 1 | S. cerevisiae deletion strains, locus YMR058W, strain fet3, active compounds read low 0.968 | S. cerevisiae deletion strains, locus YMR078C, strain ctf18, active compounds read low 0.998 | S. cerevisiae deletion strains, locus YMR125W, strain sto1, active compounds read low 0.933 | S. cerevisiae deletion strains, locus YMR129W, active compounds read low 0.964 | S. cerevisiae deletion strains, locus YMR205C, strain PFK2, active compounds read low 0.961 | S. cerevisiae deletion strains, locus YMR223W, strain ubp8, active compounds read low 1 | S. cerevisiae deletion strains, locus YMR231W, strain pep5, active compounds read low 0.974 | S. cerevisiae deletion strains, locus YMR263W, strain SAP30, active compounds read low 1.01 | S. cerevisiae deletion strains, locus YMR307W, strain GAS1, active compounds read low 1.03 | S. cerevisiae deletion strains, locus YNL067W, strain RPL9B, active compounds read low 0.995 | S. cerevisiae deletion strains, locus YNL071W, strain lat1, active compounds read low 0.98 | S. cerevisiae deletion strains, locus YNL128W, strain TEP1, active compounds read low 1.01 | S. cerevisiae deletion strains, locus YNL153C, strain GIM3, active compounds read low 0.994 | S. cerevisiae deletion strains, locus YNL183C, strain NPR1, active compounds read low 0.973 | S. cerevisiae deletion strains, locus YNL209W, strain ssb2, active compounds read low 0.963 | S. cerevisiae deletion strains, locus YNL233W, strain BNI4, active compounds read low 0.997 | S. cerevisiae deletion strains, locus YNL248C, strain rpa49, active compounds read low 0.99 | S. cerevisiae deletion strains, locus YNL250W, strain rad50, active compounds read low 0.997 | S. cerevisiae deletion strains, locus YNL271C, strain bni1, active compounds read low 0.998 | S. cerevisiae deletion strains, locus YNL298W, strain CLA4, active compounds read low 1.01 | S. cerevisiae deletion strains, locus YNL307C, strain MCK1, active compounds read low 1.01 | S. cerevisiae deletion strains, locus YNL322C, strain KRE1 (second series), active compounds read low 0.951 | S. cerevisiae deletion strains, locus YNL322C, strain KRE1, active compounds read low 1 | S. cerevisiae deletion strains, locus YNR049C, strain mso1, active compounds read low 0.952 | S. cerevisiae deletion strains, locus YNR052C, strain pop2, active compounds read low 0.996 | S. cerevisiae deletion strains, locus YOL006C, strain TOP1, active compounds read low 1.06 | S. cerevisiae deletion strains, locus YOL012C, strain htz1 1.04 | S. cerevisiae deletion strains, locus YOL147C, strain pex11, active compounds read low 0.997 | S. cerevisiae deletion strains, locus YOR001W, strain rrp6, active compounds read low 0.967 | S. cerevisiae deletion strains, locus YOR061W, strain CKA2, active compounds read low 0.998 | S. cerevisiae deletion strains, locus YOR069W, strain VPS5, active compounds read low 0.989 | S. cerevisiae deletion strains, locus YOR070C, strain gyp1, active compounds read low 0.983 | S. cerevisiae deletion strains, locus YOR080W, strain dia2, active compounds read low 0.98 | S. cerevisiae deletion strains, locus YOR083W, strain WHI5, active compounds read low 0.964 | S. cerevisiae deletion strains, locus YOR106W, strain vam3, active compounds read low 0.966 | S. cerevisiae deletion strains, locus YOR136W, strain idh2, active compounds read low 1 | S. cerevisiae deletion strains, locus YOR144C, strain elg1, active compounds read low 0.999 | S. cerevisiae deletion strains, locus YOR184W, strain ser1, active compounds read low 1.01 | S. cerevisiae deletion strains, locus YOR231W, strain MKK1, active compounds read low 0.998 | S. cerevisiae deletion strains, locus YOR265W, strain rbl2, active compounds read low 0.973 | S. cerevisiae deletion strains, locus YOR270C, strain vph1, active compounds read low 0.97 | S. cerevisiae deletion strains, locus YOR290C, strain snf2, active compounds read low 0.96 | S. cerevisiae deletion strains, locus YOR316C, strain cot1, active compounds read low 1.01 | S. cerevisiae deletion strains, locus YPL051W, strain arl3, active compounds read low 0.981 | S. cerevisiae deletion strains, locus YPL055C, strain LGE1, active compounds read low 1.02 | S. cerevisiae deletion strains, locus YPL078C, strain atp4, active compounds read low 0.961 | S. cerevisiae deletion strains, locus YPL106C, strain sse1, active compounds read low 0.971 | S. cerevisiae deletion strains, locus YPL240C, strain hsp82, active compounds read low 0.968 | S. cerevisiae deletion strains, locus YPL241C, strain CIN2, active compounds read low 0.999 | S. cerevisiae deletion strains, locus YPL256C, strain CLN2, active compounds read low 0.987 | S. cerevisiae deletion strains, locus YPR119W, strain clb2, active compounds read low 0.99 | S. cerevisiae deletion strains, locus YPR141C, strain kar3, active compounds read low 1.01 | S. cerevisiae deletion strains, locus YPR163C, strain tif3, active compounds read low 1 | S. cerevisiae deletion strains, locus YPR167C, strain met16, active compounds read low 0.996 | S. cerevisiae deletion strains, strain wtn01, active compounds read low 1.01 | S. cerevisiae strains, strain wild type, active compounds read low 0.997
